The results in this text go back to PubChem BioAssay (NCATS).

Results filed as inconclusive are left out. Where a call stands in place of a potency, no number is given. Calls of active or inactive are those of the source. The call rests on the fitted dose curve.
Potency means the concentration at half of the fitted maximal effect.

This test in a line: Natriuretic polypeptide receptor (hNpr1) antagonism - Pilot counterscreen GloSensor control cell line (AID 1347045). Conditions: HEK293 cGMP GloSensor cells, SNP-stimulated luminescence, 20 min; series mostly up to 38.3 µM. The procedure:
F. Fan, B. F. Binkowski, B. L. Butler, P. F. Stecha, M. K. Lewis, K. V. Wood, Novel genetically encoded biosensors using firefly luciferase. ACS Chem Biol 3, 346-351 (2008).
PROTOCOL TABLE (as described by Inglese J, Shamu CE and Guy RK. 2007)
SEQUENCE No. (e.g., 1, 2, 3, etc.); […] (e.g., Cells, Incubation, Reagent, etc.); VALUE and DESCRIPTION.
1. Cells. Seed 1500 HEK293 cGMP-sensor cells per well in 4uL into Greiner 1536-well white/solid bottom high base, TC plates.
2. Incubation. Incubate plated cells at 37C in 5% CO2, 95% RH overnight.
3. Reagent. Add 1uL per well GloSensor reagent from Promega (2% final concentration) or CO2 independent media vehicle control to respective columns of Greiner 1536-well plates.
4. Incubation. Incubate plated cells at room temperature for 2 h, protect from light.
5. Compounds. Library compounds and DMSO vehicle control added at 23nL per well, transferred by Pin Tool.
6. Incubation. Incubate plated cells for 30 min. at room temperature, protect from light.
7. Detector. GloSensor baseline pre-read luminescence measured using CCD-based camera (Viewlux).
8. Compound. Add 1uL of sodium nitroprusside (SNP) to 50 uM final concentration to stimulate soluble guanylyl cyclase (GC) or CO2 independent media as vehicle control.
9. Incubation. Incubate treated cells at room temperature for 20 min., protect from light.
10. Detector. GloSensor post-SNP luminescence measured using CCD-based camera (Viewlux).
NOTES (numbers refer to Sequence numbers above; values are from representative experiments)
1. HEK293 cells expressing GIP/pGS-40F were grown to 85-95% confluence (48-72 h) in T175 culture flasks (CO2 independent media supplemented with 10% FBS, 1% Pen/Strep antibiotics, and 1 ug/mL puromycin). Trypsinize and harvest cells from T175 culture flasks and filter through 40 um cell strainer. Cells counted with Invitrogen Countess (30,000,000 - 50,000,000 cells/flask).
2. Cells incubated for 24 h. at 37C in 95% RH incubator with metal lid having gas-exchange holes.
3. Prepare GloSensor Reagent (Promega): Reconstitute GloSensor luciferase substrate by adding 8.2mL Hepes buffer to 250mg substrate, mix well, protect from light and stored at -80C. Prepare a fresh 12% GloSensor solution in CO2 independent supplemented plating media (see above). Mix well and store at ambient temperature, protected from light. 1uL 12% GloSensor Luciferase Reagent added (2% final concentration) to respective columns of 9 x 1536-well Greiner plate with BioRaptr, 1uL CO2 independent plating media added to respective columns as vehicle control with BioRaptr.
4. Cells incubated for 2 h. at ambient temperature, protected from light with metal lid having gas-exchange holes.
5. 23nL of LOPAC128 library compounds (7 plates) or DMSO vehicle control transferred to 9 Greiner white/solid bottom high base, TC plates in 7 interplate 1:5 titrations (see Yasgar, A. et al. 2008) with Pintool. Two of the 9 plates are DMSO-only in compound field at beginning and end of compound library-treated plates.
6. Cells incubated for 30-50 min. at ambient temperature protected from light with metal lid having gas-exchange holes.
7. Read GloSensor + Antagonist/Compound baseline Luminescence on the ViewLux [Exposure, 30 s; Gain, High; Speed, Slow; Binning, 2X]
8. SNP solution prepared at 500 mM (in H2O) stock concentration. From this a working dilution was prepared at 300 uM in CO2 Independent media. 1uL of 300 uM SNP (50 uM final concentration) or CO2 Independent media vehicle control dispensed into respective columns of 9 x Greiner 1536-well white/solid bottom, tissue culture plates with BioRaptr.
9. Cells incubated for 20 min. at ambient temperature, protected from light with metal lid having gas-exchange holes.
10. Read final luminescence on the ViewLux. [Exposure, 30 s; Gain, High; Speed, Slow; Binning, 2X.]
[…]
In general terms: Counterscreens check selectivity or assay interference.
As for `COc1cc2c(cc1OC)-c1cc(=Nc3c(C)cc(C)cc3C)n(C)c(=O)n1CC2`, the Potency result is “inactive”. As for `CN1CCN(C2=Nc3ccccc3Oc3ccc(Cl)cc32)CC1`, the Potency result is “inactive”. To `CCN(CC)CCOCCOC(=O)C1(c2ccccc2)CCCC1` belongs “inactive”; to `CCn1nc(C(=O)O)c(=O)c2cc3c(cc21)OCO3`, “inactive”. Consider `CCNC(=O)N1CCN(CCCC(c2ccc(F)cc2)c2ccc(F)cc2)CC1`, for which the Potency was 11.7 µM (active). To `O=c1[nH]c(=O)n([C@H]2C[C@H](O)[C@@H](CO)O2)cc1Br` belongs “inactive”.

For `CCCN(CCC)C(=O)C(CCC(=O)O)NC(=O)c1ccccc1` (stereo not given), the Potency result was “inactive”. To `CC(=O)[C@@]1(O)CC[C@H]2[C@@H]3CCC4=CC(=O)CC[C@]4(C)[C@H]3CC[C@@]21C` belongs “inactive”; to `Nc1c2c(nc3ccccc13)CCCC2O` (stereo not given), “inactive”; to `CCc1c(C)[nH]c2c1C(=O)C(CN1CCOCC1)CC2` (stereo not given), “inactive”. Then `CN1CCN(CC(=O)N2c3ccccc3C(=O)Nc3cccnc32)CC1`, with “inactive”; and `CC(C)NNC(=O)c1ccncc1`, with “inactive”. Regarding `CC1=NS(=O)(=O)c2cc(Cl)ccc2N1`, the Potency entry was “inactive”. In the case of `Cc1scc2c1N(C(=O)CN1CCN(C)CC1)c1ccccc1NC2=O`, the Potency result is “inactive”. `O=C(CCNNC(=O)c1ccncc1)NCc1ccccc1`: the Potency entry is “inactive”. As for `COc1ccc(CN(CCN(C)C)c2ccccn2)cc1`, the Potency result is “inactive”.

In the case of `O=C(O)CN(CCN(CC(=O)O)CC(=O)O)CCN(CC(=O)O)CC(=O)O`, the Potency result is “inactive”.

As for `CN(C)C(=O)Oc1ccc[n+](C)c1`, the Potency result is “inactive”.

On to `CCc1cccc(N(C)C(N)=Nc2cccc3ccccc23)c1`, for which the Potency result was “inactive”. Then `CC(=O)Nc1nnc(S(N)(=O)=O)s1`, with “inactive”. Then `Fc1ccc(C(c2ccc(F)cc2)N2CCN(C/C=C/c3ccccc3)CC2)cc1`, with “inactive”. Then `CN(C)[C@@H]1C(=O)C(C(N)=O)=C(O)[C@@]2(O)C(=O)C3=C(O)c4c(O)ccc(Cl)c4[C@@H](O)[C@H]3C[C@@H]12`, with “inactive”; and `CCCCNC(=O)NS(=O)(=O)c1ccc(C)cc1`, with “inactive”; and `C#CCN(C)CCCOc1ccc(Cl)cc1Cl`, with “inactive”. Consider `CCn1ccnc1CC1COc2ccccc2O1` (stereo not given), for which the Potency result is “inactive”. As for `CNCCC(Oc1ccccc1OC)c1ccccc1` (stereo not given), the Potency entry is “inactive”. To `COc1ccc2c(c1OC)C(=O)O[C@@H]2[C@H]1c2c(cc3c(c2OC)OCO3)CCN1C` belongs “inactive”. As for `NC(Cc1ccc(Cl)cc1)C(=O)O` (stereo not given), the Potency entry is “inactive”. Consider `CN(C(=O)CCCOc1ccc2[nH]c(=O)ccc2c1)C1CCCCC1`, for which the Potency entry was “inactive”. Then `NC(=O)c1ncn([C@@H]2O[C@H](CO)[C@@H](O)[C@H]2O)c1O`, with “inactive”; and `CCN1CCC[C@H]1CNC(=O)c1c(O)c(Cl)cc(Cl)c1OC`, with “inactive”. `CCN(CC)CC(=O)Nc1c(C)cccc1C`: the Potency result is “inactive”. To `NCCCNCCSP(=O)(O)O` belongs “inactive”. With `C[C@@H](O)[C@H]1C(=O)N2C(C(=O)O)=C(SCCN=CN)C[C@H]12`, the Potency entry was “inactive”. As for `CC(C(=O)O)c1ccc(CC2CCCC2=O)cc1` (stereo not given), the Potency result was “inactive”. To `CC[N+](C)(C)c1cccc(O)c1` belongs “inactive”; to `Cc1cccc(C)c1NC(=O)C(C)N` (stereo not given), “inactive”. Then `CCCCNc1c(C(=O)OCC)c(C)nc2c1cnn2CC`, with “inactive”; and `CCCOc1ccccc1-c1nc2n[nH]nc2c(=O)[nH]1`, with “inactive”; and `CCCN1C[C@H](CSC)C[C@@H]2c3cccc4[nH]cc(c34)C[C@H]21`, with “inactive”.
